High-throughput results deposited in PubChem by National Center for Advancing Translational Sciences (NCATS).
GALC G270D act = galactocerebrosidase G270D activity enhancement, cell-based | Potency, µM (titrated, usually from 57.5 µM), usual class: activators | AID 1159614 | 145M-Twi-hGALC-G270D cells (Twitcher mouse brain line with human GALC G270D), HMU-beta-Gal fluorescence, 48 h | 45,000 tested, 0.1% active; note: 0% is about no effect; nearly all actives have a fitted effect of over 65% in size
Target sequence (P54803 whole entry G286D): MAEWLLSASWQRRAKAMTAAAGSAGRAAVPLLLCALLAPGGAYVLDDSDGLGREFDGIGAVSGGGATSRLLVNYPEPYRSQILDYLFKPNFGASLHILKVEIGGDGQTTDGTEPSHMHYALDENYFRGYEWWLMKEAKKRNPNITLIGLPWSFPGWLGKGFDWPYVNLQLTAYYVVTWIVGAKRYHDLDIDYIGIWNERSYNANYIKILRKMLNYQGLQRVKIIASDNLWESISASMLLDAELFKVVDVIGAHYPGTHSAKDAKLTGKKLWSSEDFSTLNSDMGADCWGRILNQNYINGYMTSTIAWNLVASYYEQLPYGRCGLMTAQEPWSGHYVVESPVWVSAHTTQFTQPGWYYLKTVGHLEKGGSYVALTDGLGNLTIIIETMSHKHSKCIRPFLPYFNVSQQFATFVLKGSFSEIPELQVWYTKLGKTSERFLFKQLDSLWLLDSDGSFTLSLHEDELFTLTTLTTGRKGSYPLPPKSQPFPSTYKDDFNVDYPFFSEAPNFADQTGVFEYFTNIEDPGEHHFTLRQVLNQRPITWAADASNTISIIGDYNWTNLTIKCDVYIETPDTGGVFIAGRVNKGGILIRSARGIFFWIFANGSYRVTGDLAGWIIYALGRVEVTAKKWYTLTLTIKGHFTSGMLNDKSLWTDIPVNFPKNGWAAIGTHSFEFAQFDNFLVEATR
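Brain-derived Twitcher mouse 145M-Twi cells stably expressing human GALC-G270D or wild-type GALC, treated live, then residual GALC activity read by fluorescence of HMU-b-Gal substrate (0.1 mM final) in citrate-phosphate buffer pH 5.2 with sodium taurocholate. Signal increase indicates enhancement.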
S16 viability = S16 Schwann cell cytotoxicity; S16 Pmp22-F2sN Schwann cells viability, CellTiter-Glo, 24 h; Potency, µM (highest dose often 57.5 µM), inactives show top-dose activity change, negative = cytotoxicity, actives largely listed as cytotoxic; 43,000 tested, 0.48% active; AID 1508642; note: % is set by controls: 0 for no effect and ±100 for the full control effect; nearly all actives have a fitted effect of over 65% in size
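Rat S16 Schwann reporter line, 24 h treatment with library compounds delivered at 23 nL per well. Cell viability by CellTiter-Glo luminescence.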
PMP22 txn = modulates PMP22 transcription in S16 Schwann cells; S16 Pmp22-F2sN Schwann cells (luciferase reporters placed in the Pmp22 gene), FLuc/NLuc coincidence luminescence, 24 h; Potency, µM (highest dose often 57.5 µM), for inactives: top-dose activity change, negative = inhibition, most hits filed as inhibitors; 43,000 tested, 2% active; AID 1508649; active = clear falling dose curves in both reporters; inconclusive = both reporters move, but less clearly or upward; inactive = either reporter flat; the % is the NLuc reporter signal; note: % is set by controls: 0 for no effect and ±100 for the full control effect
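qHTS, 1536-well. Cells seeded, compounds added by pin tool, 24 h 37C. Nano-Glo reagent 1 (lysis/FLuc), 10 min RT, read; Stop&Glo, 10 min RT, read NLuc.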
OvCa metastasis = blocks SKOV3ip1 adhesion and invasion in omental model; SKOV3ip1-GFP adhesion/invasion on 3D omental model, fluorescence; Potency, µM (series often up to 45.8 µM), without a hit: top-dose activity change, negative = inhibition, hits mostly inhibitors; 46,000 tested, 0.1% active; AID 1963576;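 note: plate controls were DMSO wells for no effect and tomatine positive control wells for full effect; nearly all actives have a fitted effect of over 65% in size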
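Primary human omental fibroblast/mesothelial 3D culture pre-formed 48 h. SKOV3ip1-GFP cells added with compounds (0.36-46 umol/L), incubated 2 h RT/16 h 37 C, fixed; GFP cells quantified at 488/509 nm.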
NTMT1 inh = inhibitors of human N-terminal methyltransferase NTMT1. Q9BV86. NTMT1 MTase-Glo SAH luminescence, purified enzyme. Potency, µM (top dose mostly 114 µM), inactives show at the top dose activity change, negative = inhibition, usual class: inhibitors. 59,000 tested, 2.5% active. AID 1645870;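 note: plate controls were DMSO vehicle for no effect and no enzyme for full effect; nearly all actives have a fitted effect of over 65% in size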
pS6 MEF inh = inhibitors of mTORC1 signaling in Tsc2-/- p53-/- MEF cells. Tsc2-/- p53-/- MEF, phospho-rpS6 immunofluorescence/PI, 24 h. Potency, µM (highest dose often 38.3 µM), for the others: at the top dose activity change, negative = inhibition, hits mostly inhibitors. 44,000 tested, 0.78% active. AID 493208;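 note: plate controls were DMSO for no effect and rapamycin for full effect; nearly all actives have a fitted effect of over 50% in size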
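Readout is phospho-S6 Alexa 488 signal normalized to PI per well, reported as % active cells with thresholds set from rapamycin (7.5 nM) and DMSO controls. Cells: Tsc2-/-, p53-/- MEFs, 24 hrs compound at 37 C; PI cell number serves as viability.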
Numbers without * were called inactive; ! = not active in a repeat; [ ] = remark or other dose. In the library only some 3.6% were active in any assay of this set; here they are far more common. Unless noted, calls come from the whole dose curve; as a rule, active = well fitted curve in the direction sought with a large enough effect; inconclusive = small, poorly fitted or top-dose-only effect, or another doubt; inactive = no such curve, though single readings can be large; an effect the other way counts as inactive or inconclusive. Potency is the fitted concentration of half-maximal effect.

What do the screens show for `Cn1c(=O)c2c(nc(NCc3ccccc3)n2Cc2ccccc2Cl)n(C)c1=O`?
GALC G270D act: inactive; S16 viability: inconclusive; PMP22 txn: -3%; OvCa metastasis: inactive; NTMT1 inh: -4%; pS6 MEF inh: 7%

What do the screens show for `COC(=O)c1ccc(NC(=O)CC2Nc3cc(C)c(C)cc3NC2=O)cc1` (stereo not given)?
GALC G270D act: inactive; S16 viability: 2%; PMP22 txn: -16%; OvCa metastasis: 4.5µM*; NTMT1 inh: 29%; pS6 MEF inh: -8%

How did Cc1ccc(OCCn2c(CCNC(=O)c3cccc(C)c3)nc3ccccc32)cc1 do in these assays?
NTMT1 inh: 14%

What do the screens show for `Cc1ccc(CNC(=O)c2cc3sccc3n2Cc2ccc(F)cc2)cc1`?
GALC G270D act: inactive; S16 viability: 10%; PMP22 txn: -12%; OvCa metastasis: 36%; NTMT1 inh: 1%; pS6 MEF inh: -15%

How did Cc1cc(C)cc(NC(=O)Nc2ccc3nc(N4CCN(C)CC4)cc(C)c3c2)c1 do in these assays?
GALC G270D act: 18µM*; S16 viability: inconclusive; PMP22 txn: inconclusive; OvCa metastasis: 4%; NTMT1 inh: 9%; pS6 MEF inh: 3%

How did CSc1ncc(C(=O)N2CCN(c3ccc(Cl)cc3)CC2)c(C)n1 do in these assays?
GALC G270D act: inactive; S16 viability: 5%; PMP22 txn: -18%; OvCa metastasis: 14%; NTMT1 inh: -12%; pS6 MEF inh: 0%

How did CCCN(CCC)CC(O)Cn1cc(/C=C/C(=O)c2ccc(C)cc2)c2ccccc21 (stereo not given) do in these assays?
GALC G270D act: inactive; S16 viability: inconclusive; PMP22 txn: inconclusive; OvCa metastasis: inconclusive; NTMT1 inh: -14%; pS6 MEF inh: -10%

Results for COc1cc(C2c3cc4c(c(O)c3CC(CO)C2C(=O)O)OCO4)cc(OC)c1O (stereo not given) ?
NTMT1 inh: 1%[29.8 µM]

How did COc1cccc(C2c3c(ncn(-c4cccc(C)c4)c3=N)Oc3ccc4ccccc4c32)c1 (stereo not given) do in these assays?
NTMT1 inh: -2%

How did C=C1C(=O)[C@@]23C(CC[C@@H]1[C@H]2O)[C@@]12CO[C@]3(O)[C@@H](O)[C@@H]1C(C)(C)CC[C@@H]2O (stereo not given in full) do in these assays?
OvCa metastasis: 19µM*; NTMT1 inh: inconclusive

How did CCOc1ccccc1C(=O)N1CCC(c2nc3ccccc3o2)CC1 do in these assays?
GALC G270D act: inactive; S16 viability: -9%; PMP22 txn: 0%; OvCa metastasis: -30%; NTMT1 inh: 89µM*; pS6 MEF inh: -7%

What do the screens show for `CC(NC(=O)CCCn1c(=O)c2cccn2c2cccnc21)c1ccccc1` (stereo not given)?
GALC G270D act: inactive; S16 viability: 1%; PMP22 txn: inconclusive; OvCa metastasis: 17%; NTMT1 inh: 89µM*; pS6 MEF inh: 0%

How did Cc1ccc(Nc2cc(C)c(C#N)c3nc4ccccc4n23)c(C)c1 do in these assays?
GALC G270D act: inactive; S16 viability: 20%; PMP22 txn: inconclusive; OvCa metastasis: inactive; NTMT1 inh: 14%; pS6 MEF inh: -12%

Results for COc1ccc(C(=O)/C=C/c2cn(CC(O)CN(CC(C)C)CC(C)C)c3ccccc23)cc1 (stereo not given) ?
GALC G270D act: 22µM*; S16 viability: -3%; PMP22 txn: inconclusive; OvCa metastasis: inactive; NTMT1 inh: 14%; pS6 MEF inh: -10%

How did CC(C)S(=O)(=O)c1oc(-c2cccs2)nc1S(=O)(=O)c1ccc(F)cc1 do in these assays?
GALC G270D act: inactive; S16 viability: 3.2µM*; PMP22 txn: 1.7µM*; OvCa metastasis: inconclusive; NTMT1 inh: -15%; pS6 MEF inh: 0.58µM*

What do the screens show for `COc1ccc(S(=O)(=O)NCC(c2ccco2)S(=O)(=O)c2cccs2)cc1OC` (stereo not given)?
GALC G270D act: inactive; S16 viability: 20µM*; PMP22 txn: inconclusive; OvCa metastasis: 6%; NTMT1 inh: 4%; pS6 MEF inh: -2%

What do the screens show for `Cc1cc(C)cc(NC(=O)N2CCC(N3CCCCC3)CC2)c1`?
GALC G270D act: inactive; S16 viability: 20%; PMP22 txn: -8%; OvCa metastasis: 3%; NTMT1 inh: 89µM*; pS6 MEF inh: -1%

What do the screens show for `COc1cc(Cl)c(NS(=O)(=O)c2ccc(-c3cnc(C4CC4)o3)cc2)c(OC)c1`?
GALC G270D act: inactive; S16 viability: 1.3µM*; PMP22 txn: 3µM*; OvCa metastasis: 6%; NTMT1 inh: 14%; pS6 MEF inh: -29%

How did O=C1NC(=O)C(=Cc2ccc(-c3ccc(F)cc3O)o2)S1 do in these assays?
OvCa metastasis: -2%; NTMT1 inh: 24µM*

Results for CC(C)(C)c1ccc(C(=O)Nc2ccc(-c3nc4ccccc4[nH]3)cc2)cc1 ?
NTMT1 inh: 5%

What do the screens show for `FC(F)(F)c1cccc(Nc2c3c(nc4ccc(Cl)cc24)CCC3)c1`?
GALC G270D act: inactive; S16 viability: inconclusive; PMP22 txn: inconclusive; OvCa metastasis: -6%; NTMT1 inh: -3%; pS6 MEF inh: 5.8µM*

How did O=C1Cc2cc(S(=O)(=O)N3CCN(c4ccc(CO)cc4)CC3)ccc2N1 do in these assays?
NTMT1 inh: 50µM*

How did C[C@H](Cc1ccc(O)c(O)c1)[C@@H](C)Cc1ccc(O)c(O)c1 do in these assays?
OvCa metastasis: -15%; NTMT1 inh: 7.9µM*

Results for CC(C)c1ccc(Nc2c(-c3ccccc3O)nc3cnccn23)cc1 ?
GALC G270D act: inactive; S16 viability: -9%; PMP22 txn: inconclusive; OvCa metastasis: -11%; NTMT1 inh: 8%; pS6 MEF inh: -25%

How did CCc1c(C)sc2c1CCN(C(=O)Nc1cc(OC)c(OC)c(OC)c1)C2c1ccccc1 (stereo not given) do in these assays?
GALC G270D act: inactive; S16 viability: -19%; PMP22 txn: -26%; OvCa metastasis: 3%; NTMT1 inh: -7%; pS6 MEF inh: 12%

How did O=C(Nc1ccccc1F)c1nc(S(=O)(=O)Cc2ccccc2F)ncc1Cl do in these assays?
GALC G270D act: inactive; S16 viability: 6.3µM*; PMP22 txn: inconclusive; OvCa metastasis: 3.2µM*; NTMT1 inh: 8%; pS6 MEF inh: 1.2µM*

What do the screens show for `CCc1ccc(CN2CCc3nc(Nc4ccc5c(c4)OCCO5)ncc3C2)cc1`?
GALC G270D act: inactive; S16 viability: -1%; PMP22 txn: 9%; OvCa metastasis: -3%; NTMT1 inh: 89µM*; pS6 MEF inh: 0%
